The results in this text go back to ChEMBL document CHEMBL3988442, “University of Dundee, Small-Polar-MMV Screening Library” (2021).

Test [1] concerns the target T1, Aspartate--tRNA(Asp/Asn) ligase (Mycobacterium tuberculosis (strain ATCC 25618 / H37Rv)) (UniProt P9WFW3). Also: in the data most compounds retested in dose-response had high values.
T1 sequence (whole entry): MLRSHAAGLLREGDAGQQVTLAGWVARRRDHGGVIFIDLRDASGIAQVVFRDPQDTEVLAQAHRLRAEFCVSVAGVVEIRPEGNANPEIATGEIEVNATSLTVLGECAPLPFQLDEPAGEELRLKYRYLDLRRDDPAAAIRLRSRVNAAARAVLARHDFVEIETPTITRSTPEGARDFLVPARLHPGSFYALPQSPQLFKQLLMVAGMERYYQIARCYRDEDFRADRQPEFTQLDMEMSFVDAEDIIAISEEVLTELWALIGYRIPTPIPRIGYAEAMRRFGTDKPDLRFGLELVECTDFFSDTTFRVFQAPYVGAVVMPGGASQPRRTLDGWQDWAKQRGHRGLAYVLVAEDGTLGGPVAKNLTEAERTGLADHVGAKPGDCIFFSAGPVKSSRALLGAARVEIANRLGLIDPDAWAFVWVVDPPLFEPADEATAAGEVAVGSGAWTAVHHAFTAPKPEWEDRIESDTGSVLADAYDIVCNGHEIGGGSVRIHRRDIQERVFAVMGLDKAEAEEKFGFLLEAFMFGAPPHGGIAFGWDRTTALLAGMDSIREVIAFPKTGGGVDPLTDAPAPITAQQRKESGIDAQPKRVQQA
As to the kind of experiment: Assay for Asp RNA synthetase-1 from Mycobacterium tuberculosis. It is filed as functional. Set-up: scale not given: direction of the effect not stated beside the values. The conditions noted are these: 30 µM.

Test [2] deals with Shiga toxin 2 (Escherichia coli O157:H7) (UniProt P09385+P09386). In words: E. coli 0.157:H7 Shiga Toxin SOP - stx2 screening assay. It is filed as functional. Set-up: scale not given: direction of the effect not stated beside the values. The conditions noted are these: 30 µM.

Regarding `CC(=O)N1CCCN(C(=O)CCc2c(C)noc2C)CC1`, the Percent Effect in test [1] was -5.26%; in test [2], 2.24%.
For `N#Cc1ccc(CN2CCC(c3ccnn3CCO)CC2)cc1` the same measures were 1.21% and 23.2%.
In the case of `CN(C)Cc1cc(=O)n2c(n1)CN(C(=O)Cc1ccsc1)CCC2`, the Percent Effect in test [1] is -1.04%; in test [2] it was -17%.
For `CCN(C(=O)c1ccc(-n2ncc(C#N)c2N)cc1)C1CCCC1` the same measures were 6.53% and 6.02%.
For `CCN(CC)CCNC(=O)c1cnc(C(C)(C)C)s1` the same measures were -0.45% and 17.4%.
In the same order, the values of `CN(C)Cc1ccnc(C2CCCN2Cc2ccncc2)n1` (configuration not stated) are -3.02% and -14.5%.
On to `OCCOCCN1CCCC1c1nc2cc(F)ccc2[nH]1` (configuration not stated), for which the figures for the Percent Effect in test [1] and in test [2] were -5.15% and -4.14%, respectively.
`CCc1nc2n(n1)CC(NCc1nc(C)ccc1O)CC2` (configuration not stated): the Percent Effect in test [1] was -1.83%; in test [2], 11.7%.
As for `Fc1ccc(CN2CC[C@H]3O[C@@H](COCC4CCOCC4)CC[C@H]32)cc1`, the Percent Effect in test [1] is 0.838%; in test [2], -14.5%.
Regarding `CC(C)c1nc(C2CCCN2Cc2ccn(C)c(=O)c2)no1` (configuration not stated), the figures for the Percent Effect in test [1] and in test [2] were 3.39% and -44.4%, respectively.
For `Cc1ccc(N(CC(=O)c2ccc(Br)cc2)C2=NCCCCC2)cc1` the same measures were 0.479% and -13.7%.
In the same order, the values of `Cc1cnc(CN2CCCC(c3cc(C(N)=O)[nH]n3)C2)o1` (configuration not stated) are 9.73% and 13.4%.
In the same order, the values of `CCn1ccnc1CN1CCN(CC(=O)NC(C)(C#N)C2CC2)CC1` (configuration not stated) are -4.1% and 27.2%.
Consider `CCc1nnc(CN2CCN(C(=O)c3cc4ccccc4[nH]3)CC2)o1`, for which the results for the Percent Effect in test [1] and in test [2] were -2.68% and 8.5%, respectively.
For `CN(C)C(=O)COCc1cncc2c1CCN(Cc1nccn1C)C2` the same measures were 10.5% and -47.9%.
For `Cc1noc(C2CCC3(CCN(C(=O)C4=CCCCC4)CC3)O2)n1` (configuration not stated) the same measures were -2.98% and 7.42%.
